Experimental data reported in PubChem BioAssay.
Activity calls are given as the source filed them. Unless noted, no rule for the calls is given here.

Key:
[1] = anti-His antibody binders, primary screen, artefact control for SMM control protein annotation, biochemical, small-molecule microarray, 635 nm fluorescence (AID 1128); conditions: anti-His Alexa647 antibody binding, higher = more signal;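 also: score merges feature fluorescence with signal-to-noise for each printed compound spot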
[2] = test system: Human papillomavirus type 1a E7 protein (residues 1-88); experiment: HPV1a E7 small-molecule binders, primary screen, biochemical, small-molecule microarray, residues 1-88, 635 nm (AID 1129); conditions: small-molecule microarray binding, fluorescence 635 nm; higher = more signal
[3] = target: Focal adhesion kinase 1 (Homo sapiens) (UniProt Q05397); experiment: small-molecule microarray binders of FAK, primary screen, biochemical, 635/667 nm fluorescence, BSA, DTT (AID 1130); conditions: PTK2 binding, 635 nm fluorescence, higher = more signal;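 also: composite of spot emission at 667 nm and signal to noise over triplicate slides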
Chain of Focal adhesion kinase 1 (Homo sapiens) (Q05397 whole entry, looked up): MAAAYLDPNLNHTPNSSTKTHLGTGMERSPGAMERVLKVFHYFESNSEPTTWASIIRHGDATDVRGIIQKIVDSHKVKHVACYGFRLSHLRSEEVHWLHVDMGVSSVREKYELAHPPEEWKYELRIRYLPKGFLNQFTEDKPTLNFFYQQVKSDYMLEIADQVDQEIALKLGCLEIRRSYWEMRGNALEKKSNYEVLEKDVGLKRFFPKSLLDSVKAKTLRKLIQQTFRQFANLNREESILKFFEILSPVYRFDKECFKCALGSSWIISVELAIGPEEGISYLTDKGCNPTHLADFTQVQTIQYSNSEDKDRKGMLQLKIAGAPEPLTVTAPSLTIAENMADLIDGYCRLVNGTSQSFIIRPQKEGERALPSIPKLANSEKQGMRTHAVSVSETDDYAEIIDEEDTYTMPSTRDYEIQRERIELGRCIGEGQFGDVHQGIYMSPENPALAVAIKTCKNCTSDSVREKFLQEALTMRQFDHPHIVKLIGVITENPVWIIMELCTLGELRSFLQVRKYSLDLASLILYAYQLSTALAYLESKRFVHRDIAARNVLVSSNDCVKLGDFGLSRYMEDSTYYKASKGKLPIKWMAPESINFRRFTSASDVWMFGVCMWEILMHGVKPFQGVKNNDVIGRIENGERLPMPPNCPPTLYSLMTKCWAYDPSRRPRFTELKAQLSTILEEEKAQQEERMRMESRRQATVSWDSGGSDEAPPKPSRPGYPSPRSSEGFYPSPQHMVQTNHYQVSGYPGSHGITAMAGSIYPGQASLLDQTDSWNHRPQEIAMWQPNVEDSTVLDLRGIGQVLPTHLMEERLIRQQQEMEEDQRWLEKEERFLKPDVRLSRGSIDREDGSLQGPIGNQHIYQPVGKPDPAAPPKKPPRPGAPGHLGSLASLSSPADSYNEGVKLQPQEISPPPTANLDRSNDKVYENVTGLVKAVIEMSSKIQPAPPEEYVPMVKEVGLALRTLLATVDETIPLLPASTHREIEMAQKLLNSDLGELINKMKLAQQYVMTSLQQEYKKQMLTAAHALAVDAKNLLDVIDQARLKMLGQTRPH

[4] = test system: Fibrinogen (Alexa647-labelled); experiment: fibrinogen binders on compound microarrays, profiling panel, artefact control for SMM control-protein annotation, biochemical, small-molecule microarray, 635/667 nm fluorescence (AID 1131); conditions: fibrinogen-A647 binding fluorescence, higher = more signal;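 also: z-score merges 667 nm fluorescence with per-spot signal-to-noise over triplicate slides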
[5] = target: Follistatin (Homo sapiens) (UniProt P19883); experiment: follistatin binders on small-molecule microarrays, primary screen, biochemical, small-molecule microarray, 635/667 nm fluorescence (AID 1132); conditions: FST binding, 635 nm fluorescence, higher = more signal
Chain of Follistatin (Homo sapiens) (P19883 whole entry, looked up): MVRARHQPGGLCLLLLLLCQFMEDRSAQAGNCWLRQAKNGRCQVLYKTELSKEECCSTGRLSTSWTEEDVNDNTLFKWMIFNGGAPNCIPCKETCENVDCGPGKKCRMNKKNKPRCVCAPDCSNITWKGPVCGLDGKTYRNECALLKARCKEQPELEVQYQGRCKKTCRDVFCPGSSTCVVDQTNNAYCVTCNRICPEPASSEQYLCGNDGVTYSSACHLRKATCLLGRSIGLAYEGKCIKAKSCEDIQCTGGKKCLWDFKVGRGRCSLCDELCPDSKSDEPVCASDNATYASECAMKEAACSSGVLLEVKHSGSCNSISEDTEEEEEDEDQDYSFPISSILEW

[6] = target: Fibroblast growth factor 2 (Homo sapiens) (UniProt P09038); experiment: FGF2 binders on small-molecule microarrays, primary screen, biochemical, small-molecule microarray, 635/667 nm fluorescence (AID 1133); conditions: small-molecule microarray binding, FGF2, fluorescence 635/667; higher = more signal
Chain of Fibroblast growth factor 2 (Homo sapiens) (P09038 whole entry, looked up): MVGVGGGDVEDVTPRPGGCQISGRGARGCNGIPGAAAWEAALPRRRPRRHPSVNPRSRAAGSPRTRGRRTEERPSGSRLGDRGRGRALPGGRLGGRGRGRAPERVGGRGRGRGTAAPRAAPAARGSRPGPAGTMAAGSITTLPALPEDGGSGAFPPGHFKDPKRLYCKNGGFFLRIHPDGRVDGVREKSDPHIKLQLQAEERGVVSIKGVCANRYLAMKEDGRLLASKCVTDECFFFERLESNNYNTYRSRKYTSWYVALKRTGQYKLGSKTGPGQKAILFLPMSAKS

[7] = mitochondrial membrane potential change in A549 cells, profiling panel, cell-based, JC-1 fluorescence, basal, 24 h, 100 nL (AID 1138); conditions: higher = more signal;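 also: A549 lung adenocarcinoma cells under basal conditions with no added stimulus; test concentration not given here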
Lefty1 = Lefty1 binders on small-molecule microarrays, primary screen, biochemical, small-molecule microarray, 635/667 nm fluorescence (AID 1139); conditions: small-molecule microarray binding, fluorescence 635/667; higher = more signal
[8] = test system: wheat germ agglutinin (Triticum aestivum), Alexa647-labelled; experiment: wheat germ agglutinin binders on compound microarrays, profiling panel, artefact control for SMM control-protein annotation, biochemical, small-molecule microarray, 635/667 nm fluorescence (AID 1140); conditions: WGA-A647 binding, 635 nm fluorescence, higher = more signal;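 also: score merges 667 nm feature emission with signal to noise over triplicate slides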
[9] = target: Luciferin 4-monooxygenase (Photinus pyralis) (UniProt P08659); experiment: firefly luciferase enzyme inhibitors, primary screen, biochemical, luminescence, purified enzyme, 2006 set (AID 1141); conditions: SteadyGlo luminescence, 30 min, higher = more signal, called active from +8 up or from −8 down;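 also: cell-free assay with purified firefly luciferase at 100 ng per well in PBS; test concentration not given here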
Chain of Luciferin 4-monooxygenase (Photinus pyralis) (P08659 whole entry, looked up): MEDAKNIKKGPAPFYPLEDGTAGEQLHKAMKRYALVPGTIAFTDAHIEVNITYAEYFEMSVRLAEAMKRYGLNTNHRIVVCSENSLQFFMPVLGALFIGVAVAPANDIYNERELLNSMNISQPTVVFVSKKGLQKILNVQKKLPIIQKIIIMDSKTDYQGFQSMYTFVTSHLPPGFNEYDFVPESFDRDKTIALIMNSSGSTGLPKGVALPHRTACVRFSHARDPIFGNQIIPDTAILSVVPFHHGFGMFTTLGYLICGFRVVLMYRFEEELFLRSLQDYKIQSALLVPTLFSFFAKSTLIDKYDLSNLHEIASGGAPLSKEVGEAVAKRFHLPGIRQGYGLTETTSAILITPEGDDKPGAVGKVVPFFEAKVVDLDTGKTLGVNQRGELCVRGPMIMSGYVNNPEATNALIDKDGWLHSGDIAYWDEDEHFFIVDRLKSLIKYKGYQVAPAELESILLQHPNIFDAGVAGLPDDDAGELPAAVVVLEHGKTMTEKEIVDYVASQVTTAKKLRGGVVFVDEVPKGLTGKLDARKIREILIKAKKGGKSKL

[10] = test system: Wnt5a (protein binding on small-molecule microarray); experiment: Wnt5a binders on small-molecule microarray, primary screen, biophysical, 635/667 nm fluorescence (AID 1142); conditions: 635 nm fluorescence, higher = more signal;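 also: fluorescence read at 667 nm with signal to noise per printed feature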
[11] = cell viability in Huh7 cells, primary screen, cytotoxicity control for HCV replication inhibitor project, CellTiter-Glo luminescence, basal, 48 h (AID 1143); conditions: Huh7 HCV replicon, higher = more signal, called active from +8 up or from −8 down;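 also: Huh7 hepatoma cells carrying a hepatitis C replication reporter with no stimulus; test concentration not given here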
[12] = P. aeruginosa biofilm formation inhibitors, primary screen, PAO1 strain, BacTiter-Glo luminescence, LB-PBS (AID 1144); conditions: 12 h, higher = more signal
[13] = CREB reporter modulators without forskolin, primary screen, cell-based, PC12, CRE-LacZ reporter, unstimulated (AID 1145); conditions: no forskolin, luminescence, 4.5 h, higher = more signal, called active from +8 up or from −8 down
[14] = CREB reporter modulators under forskolin, primary screen, cell-based, PC12, CRE-LacZ reporter, forskolin-stimulated (AID 1146); conditions: luminescence, 4.5 h, higher = more signal, called active from +8 up or from −8 down;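 also: PC12 cells with 6xCRE LacZ reporter stimulated by forskolin 10 µM; beta-galactosidase reporter signal reflecting CREB driven transcription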
[15] = target: Streptavidin (Streptomyces avidinii) (UniProt P22629); experiment: streptavidin binders on small-molecule microarray, primary screen, artefact control for SMM compound annotation, biophysical, 635/667 nm fluorescence (AID 1147); conditions: streptavidin binding, higher = more signal;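 also: signal reflects streptavidin binding to arrayed compounds as a control protein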
Chain of Streptavidin (Streptomyces avidinii) (P22629 whole entry, looked up): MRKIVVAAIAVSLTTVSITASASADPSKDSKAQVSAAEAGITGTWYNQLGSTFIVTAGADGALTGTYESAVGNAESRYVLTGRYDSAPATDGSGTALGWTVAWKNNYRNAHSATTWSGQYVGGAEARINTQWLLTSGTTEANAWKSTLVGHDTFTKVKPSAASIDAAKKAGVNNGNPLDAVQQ

[16] = small-molecule binders of probe aInhba, primary screen, biochemical, small-molecule microarray, 635/667 nm fluorescence (AID 1148); conditions: higher = more signal;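 also: score merges 667nm spot fluorescence with signal-to-noise for antibody binding to printed compounds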
Torsin-1A (Homo sapiens) [17] = target: Torsin-1A (Homo sapiens) (UniProt O14656); experiment: torsin A binders from cell lysate, primary screen, small-molecule microarray, wild-type, 635/667 nm (AID 1149); conditions: COS7 hTOR1A-WT lysate, 635 nm fluorescence, higher = more signal
Chain of Torsin-1A (Homo sapiens) (O14656 whole entry, looked up): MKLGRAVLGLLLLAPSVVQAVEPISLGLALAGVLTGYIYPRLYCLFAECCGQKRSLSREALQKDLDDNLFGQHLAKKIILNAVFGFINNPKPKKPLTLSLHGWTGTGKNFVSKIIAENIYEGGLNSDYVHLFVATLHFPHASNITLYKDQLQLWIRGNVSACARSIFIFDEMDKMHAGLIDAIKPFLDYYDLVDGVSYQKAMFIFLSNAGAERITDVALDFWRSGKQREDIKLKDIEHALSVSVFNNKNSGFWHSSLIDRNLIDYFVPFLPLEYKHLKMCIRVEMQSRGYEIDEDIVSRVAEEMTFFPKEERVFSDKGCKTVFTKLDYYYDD

Torsin-1A (Homo sapiens) [18] = target: Torsin-1A (Homo sapiens) (UniProt O14656); experiment: small-molecule binders of mutant TOR1A in lysate, primary screen, cell lysate, small-molecule microarray, COS7 lysate, 635/667 nm fluorescence (AID 1150); conditions: COS7 hTOR1A mutant lysate, 635 nm fluorescence, higher = more signal;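 also: score pools 667 nm emission and signal to noise measuring lysate protein binding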
[19] = test system: Sonic hedgehog protein (Shh); experiment: small-molecule binders of Shh protein, primary screen, biochemical, small-molecule microarray, 635/667 nm fluorescence (AID 1151); conditions: small-molecule microarray binding, 635 nm fluorescence; higher = more signal;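 also: Shh protein binding to compounds spotted on small-molecule microarray slides; score combines spot fluorescence intensity with signal-to-noise across triplicate slides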

Compound: COC(=O)C1=CC(CCCO)=CC(C2CC2)N(C)C=C1C(=O)OC (stereo not given)
- composite z-score [1]: -0.153
- composite z-score [2]: -0.308
- composite z-score [3]: 0.623
- composite z-score [4]: -0.828
- composite z-score [5]: -0.157
- composite z-score [6]: -0.539
- z-score [7]: 0.511
- composite z-score (Lefty1): -0.285
- composite z-score [8]: 1.26
- z-score [9]: 0.727 (inactive)
- composite z-score [10]: 0.0676
- z-score [11]: -2.82 (inactive)
- z-score [12]: -1.59 (inactive)
- z-score [13]: -0.581 (inactive)
- z-score [14]: 0.214 (inactive)
- composite z-score [15]: -0.326
- composite z-score [16]: -0.152
- composite z-score (Torsin-1A (Homo sapiens) [17]): 0.564
- composite z-score (Torsin-1A (Homo sapiens) [18]): 0.289
- composite z-score [19]: -0.526

Compound: OCCCC1=CC(c2ccc(CN3CCCC3)cc2)N(Cc2sc3ccccc3c2Cl)CC1 (stereo not given)
- composite z-score [1]: 2.68
- composite z-score [2]: 1.07
- composite z-score [3]: 0.609
- composite z-score [4]: 0.311
- composite z-score [5]: 1.19
- composite z-score [6]: 1.38
- z-score [7]: 2.11
- composite z-score (Lefty1): 0.649
- composite z-score [8]: 0.483
- z-score [9]: -1.01 (inactive)
- composite z-score [10]: 0.774
- z-score [11]: -2.99 (inactive)
- z-score [12]: 0.00672 (inactive)
- z-score [13]: 0.96 (inactive)
- z-score [14]: -0.134 (inactive)
- composite z-score [15]: 0.37
- composite z-score [16]: 0.0633
- composite z-score (Torsin-1A (Homo sapiens) [17]): 0.598
- composite z-score (Torsin-1A (Homo sapiens) [18]): 0.842
- composite z-score [19]: 1.46

Compound: [N-]=[N+]=NCc1ccccc1C[C@@]1(C(=O)N2CCCCC2)N=C(c2ccc(OCCCO)cc2)O[C@@H]1c1ccccc1
- composite z-score [1]: 0.686
- composite z-score [2]: 1.12
- composite z-score [3]: 0.214
- composite z-score [4]: 0.519
- composite z-score [5]: 0.24
- composite z-score [6]: 0.201
- z-score [7]: 0.144
- composite z-score (Lefty1): -0.693
- composite z-score [8]: 0.636
- z-score [9]: -0.362 (inactive)
- composite z-score [10]: 0.462
- z-score [11]: -4.99 (inactive)
- z-score [12]: 0.914 (inactive)
- z-score [13]: -0.552 (inactive)
- z-score [14]: 0.886 (inactive)
- composite z-score [15]: 0.325
- composite z-score [16]: 0.159
- composite z-score (Torsin-1A (Homo sapiens) [17]): -0.0373
- composite z-score (Torsin-1A (Homo sapiens) [18]): 0.601
- composite z-score [19]: -0.762

Compound: CC(C)[Si](C#CCCCC#N)(O[C@H](c1ccccc1)c1cn([C@H](CO)Cc2ccccc2)nn1)C(C)C
- composite z-score [1]: -0.135
- composite z-score [2]: 1.12
- composite z-score [3]: 0.26
- composite z-score [4]: 0.975
- composite z-score [5]: 1.14
- composite z-score [6]: 0.812
- z-score [7]: 0.162
- composite z-score (Lefty1): 0.385
- composite z-score [8]: 0.231
- z-score [9]: -0.175 (inactive)
- composite z-score [10]: -0.187
- z-score [11]: -0.248 (inactive)
- z-score [12]: -0.747 (inactive)
- z-score [13]: -0.463 (inactive)
- z-score [14]: 1.01 (inactive)
- composite z-score [15]: 1.18
- composite z-score [16]: -0.108
- composite z-score (Torsin-1A (Homo sapiens) [17]): 0.531
- composite z-score (Torsin-1A (Homo sapiens) [18]): 0.477
- composite z-score [19]: 0.774

Compound: NC(=O)NCC#Cc1ccc2c(c1)[C@]1(C(=O)N2)[C@H](C(=O)O)[C@H]2C(=O)O[C@H](c3ccccc3)[C@H](c3ccccc3)N2[C@@H]1c1ccc(OCCO)cc1
- composite z-score [1]: 0.894
- composite z-score [2]: 0.643
- composite z-score [3]: 0.116
- composite z-score [4]: 0.57
- composite z-score [5]: 1.18
- composite z-score [6]: 0.239
- z-score [7]: -0.765
- composite z-score (Lefty1): 0.183
- composite z-score [8]: 0.553
- z-score [9]: -2.23 (inactive)
- composite z-score [10]: 0.0755
- z-score [11]: -0.175 (inactive)
- z-score [12]: -0.015 (inactive)
- z-score [13]: -0.195 (inactive)
- z-score [14]: -0.746 (inactive)
- composite z-score [15]: 1.15
- composite z-score [16]: -0.102
- composite z-score (Torsin-1A (Homo sapiens) [17]): -0.0721
- composite z-score (Torsin-1A (Homo sapiens) [18]): 0.588
- composite z-score [19]: 0.135

Compound: COCCOC(=O)N1C(=O)[C@@]2(c3cc(C#CC4=CCCCC4)ccc31)[C@H](c1ccc(OCCO)cc1)N1[C@H](c3ccccc3)[C@H](c3ccccc3)OC(=O)[C@H]1[C@@H]2C(=O)NC[C@H](O)c1ccccc1
- composite z-score [1]: 0.392
- composite z-score [2]: 1.16
- composite z-score [3]: 0.499
- composite z-score [4]: 0.295
- composite z-score [5]: 1.48
- composite z-score [6]: 1.82
- z-score [7]: -1.4
- composite z-score (Lefty1): 1.65
- composite z-score [8]: -0.127
- z-score [9]: -2.06 (inactive)
- composite z-score [10]: 0.552
- z-score [11]: -2.18 (inactive)
- z-score [12]: 0.698 (inactive)
- z-score [13]: 0.354 (inactive)
- z-score [14]: -0.224 (inactive)
- composite z-score [15]: 0.785
- composite z-score [16]: 0.801
- composite z-score (Torsin-1A (Homo sapiens) [17]): 0.818
- composite z-score (Torsin-1A (Homo sapiens) [18]): 0.51
- composite z-score [19]: 1.85

Compound: COC(=O)[C@@]1(Cc2ccc(OC)cc2)[C@@H]2C(=CC(=O)[C@H]2CC(=O)C(=O)N(C)C)CN1C(=O)c1ccccc1
- composite z-score [1]: 0.318
- composite z-score [2]: 1.23
- composite z-score [3]: 0.242
- composite z-score [4]: 0.833
- composite z-score [5]: 0.433
- composite z-score [6]: -0.139
- z-score [7]: 0.437
- composite z-score (Lefty1): -0.973
- composite z-score [8]: 0.521
- z-score [9]: 2.12 (inactive)
- composite z-score [10]: 0.956
- z-score [11]: -3.7 (inactive)
- z-score [12]: -0.946 (inactive)
- z-score [13]: 0.0109 (inactive)
- z-score [14]: 0.0777 (inactive)
- composite z-score [15]: 1.23
- composite z-score [16]: 1.04
- composite z-score (Torsin-1A (Homo sapiens) [17]): 0.0826
- composite z-score (Torsin-1A (Homo sapiens) [18]): 0.387
- composite z-score [19]: -0.671

Compound: [N-]=[N+]=Nc1ccccc1[C@H]1OC(c2ccc(OCCCO)cc2)=N[C@@]1(Cc1ccccc1)C(=O)N1CCCCC1
- composite z-score [1]: 1.55
- composite z-score [2]: 1.2
- composite z-score [3]: 0.724
- composite z-score [4]: 0.963
- composite z-score [5]: 1.45
- composite z-score [6]: 1.67
- z-score [7]: -1.43
- composite z-score (Lefty1): 0.0229
- composite z-score [8]: 0.945
- z-score [9]: -6.62 (inactive)
- composite z-score [10]: 1.57
- z-score [11]: -3.95 (inactive)
- z-score [12]: -0.21 (inactive)
- z-score [13]: 0.722 (inactive)
- z-score [14]: -0.585 (inactive)
- composite z-score [15]: 1.16
- composite z-score [16]: 0.395
- composite z-score (Torsin-1A (Homo sapiens) [17]): 0.728
- composite z-score (Torsin-1A (Homo sapiens) [18]): 0.373
- composite z-score [19]: 0.021

Compound: CC(C)[Si](C#C[Si](C(C)C)(C(C)C)C(C)C)(O[C@H](C)c1cn([C@H](CO)Cc2ccccc2)nn1)C(C)C
- composite z-score [1]: 0.0517
- composite z-score [2]: 0.209
- composite z-score [3]: 0.21
- composite z-score [4]: 0.259
- composite z-score [5]: -0.093
- composite z-score [6]: 0.288
- z-score [7]: 0.476
- composite z-score (Lefty1): 0.412
- composite z-score [8]: 0.141
- z-score [9]: -1.03 (inactive)
- composite z-score [10]: -0.0305
- z-score [11]: -0.43 (inactive)
- z-score [12]: -1.52 (inactive)
- z-score [13]: -0.463 (inactive)
- z-score [14]: -0.531 (inactive)
- composite z-score [15]: 0.291
- composite z-score [16]: -0.234
- composite z-score (Torsin-1A (Homo sapiens) [17]): 0.238
- composite z-score (Torsin-1A (Homo sapiens) [18]): 0.144
- composite z-score [19]: 0.341
